Laboratory results reported in PubChem BioAssay AID504834 (National Center for Advancing Translational Sciences (NCATS), 2011).
Out of some 320,000 compounds screened, about 22,000 (6.9%) were called active. Another 27% or so got no clear call; they are omitted. The entries come from a sample that favours actives as a whole. Values without a mark were called inactive. The call rests on the fitted dose curve; in most records, active means well fitted inhibition curve with a large enough effect; inconclusive means small, poorly fitted or top-dose-only effect, or another doubt; inactive means no such curve, though single readings can be large or run the other way.

experiment: Primary qHTS for delayed death inhibitors of the malarial parasite plastid, 96 hour incubation; details: P. falciparum luciferase reporter growth; series mostly up to 28.7 µM; activity change, negative = inhibition: at the top concentration
Procedure, shortened: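 96 h incubation, 37 C, 5% CO2, of luciferase-reporter P. falciparum-infected RBCs (2% hematocrit, 0.05% parasitemia final) with test compounds; endpoint luminescence.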
On the % scale 0 is the no-effect control and ±100 the full control effect; potency means the concentration at half of the fitted maximal effect.

| SMILES | activity change, negative = inhibition | Potency |
| --- | --- | --- |
| CCOC(=O)N1CCN(S(=O)(=O)N2CCCC(C(=O)NCCCN3CCC(C)CC3)C2)CC1 (stereo not given) | 23.7% | – |
| Cc1ccc(-c2csc(SCC(=O)Nc3cc(C)on3)n2)cc1 | -16.1% | – |
| O=C(O)C(c1ccccc1)C1(O)CCCCC1 (stereo not given) | 37.9% | – |
| COc1ccc(-c2nn(-c3ccccc3)cc2/C=C\C(=O)Nc2ccc(C(=O)O)cc2)cc1 | 23.8% | – |
| CC(NC(=O)C(C)(C)C)C(c1cccs1)N1CCN(Cc2ccccc2)CC1 (stereo not given) | -2.32% | – |
| CC(NC(=O)C1CCCN(S(=O)(=O)c2ccc(-n3cnnn3)cc2)C1)c1ccc(F)cc1 (stereo not given) | -24.7% | – |
| C/C(=N/NC(=O)c1ccc(Br)o1)c1ccc(C)o1 | -27.2% | – |
| COc1ccccc1CNC(=O)COC(=O)CNS(=O)(=O)c1ccc(NC(C)=O)cc1 | -14.5% | – |
| Cc1cc(C)nc(Nc2n[nH]c(-c3ccccc3N)n2)n1 | 227% | – |
| CC(=O)NC(CC(=O)Nc1nc(-c2ccccc2)c(C(C)=O)s1)c1ccccc1 (stereo not given) | 3.68% | – |
| Cc1cccn2c(=O)c3cc(C(=O)NCC4CCCO4)c(=N)n(Cc4ccc(F)cc4)c3nc12 (stereo not given) | – | 9.28 µM (active) |
| CS(=O)(=O)N1CCN(c2ccc(C(=O)NC3C4CC5CC(C4)CC3C5)cc2[N+](=O)[O-])CC1 (stereo not given) | – | 9.28 µM (active) |
| Cc1cccc(C)c1N1C(=O)CN(Cc2ccccc2)C1=S | 23% | – |
| COc1cc2c(cc1OC)/C(=C/C(=O)c1ccc(NC(C)=O)cc1)NCC2 | 2.38% | – |
| CCN(CC)C(=O)CC1(c2ccccc2OC)CCOC(C(C)C)C1 (stereo not given) | – | 11.7 µM (active) |
| CC(C)(C)c1ccc(/C=C/C(=O)NCCCn2ccnc2)cc1 | -22.8% | – |
| O=S(=O)(NC1CC2CCC1C2)c1ccc(Cl)cc1 (stereo not given) | -11.6% | – |
| O=C(O)/C=C/c1cn(-c2ccccc2)nc1-c1cccs1 | 54.1% | – |
| COc1cc2c(cc1OC)C(C(=O)NCc1ccco1)C1c3ccccc3CCN1C2=O (stereo not given) | – | 3.29 µM (active) |
| C=Cc1ccc(C(=O)N2CCCC(CCC(=O)N3CCN(c4ccccn4)CC3)C2)cc1 (stereo not given) | 37.2% | – |
| Cc1ccc(Cc2cnc(NC(=O)/C(C#N)=C/c3ccc(-c4cccc([N+](=O)[O-])c4)o3)s2)cc1 | 48.8% | – |
| CSCCC(=O)N1CCCC(CNC(=O)c2ccccc2Cl)C1 (stereo not given) | 0% | – |

| SMILES | activity change, negative = inhibition | Potency |
| --- | --- | --- |
| COC(=O)c1ccc(NC(=O)c2cc3c(CO)cnc(C)c3oc2=Nc2cccc(C(N)=O)c2)cc1 | 1.25% | – |
| CCCCn1c(N)c(N(CCOC)C(=O)c2cccc(S(=O)(=O)N(C)c3ccccc3)c2)c(=O)[nH]c1=O | -3.71% | – |
| NS(=O)(=O)c1ccc(Nc2nc(-c3ccccc3)cs2)cc1 | 20.4% | – |
| COc1ccc(-c2nn(-c3ccccc3)cc2/C=N/Nc2ccccn2)cc1OC | – | 3.7 µM (active) |
| CC(C)Sc1ncnc2c1cnn2-c1ccccc1 | -5.57% | – |
| COc1ccc(OCC(=O)Nc2ccc(N3CCC(C)CC3)cc2)cc1 | 15.5% | – |
| O=C(CSCC(=O)Nc1cccc([N+](=O)[O-])c1)Nc1ccccc1 | -2.07% | – |
| CCNc1ccc(C(=O)OCC(=O)N2c3ccccc3NC(=O)C2(C)C)cc1[N+](=O)[O-] | – | 9.28 µM (active) |
| COc1ccc(CCNc2nc(C)cc(C)n2)cc1OC | 0% | – |
| COc1ccc(N2CCN(C3CCCCC3NS(=O)(=O)c3ccccc3)CC2)cc1 (stereo not given) | 19.5% | – |
| Cc1cc(C)nc(N/N=C/c2ccncc2)n1 | -3.32% | – |
| O=C(Nc1ccc(-c2csc(Nc3cccc(C(F)(F)F)c3)n2)cc1)c1cccc(C(F)(F)F)c1 | – | 8.28 µM (active) |
| O=C(OCC(=O)c1cccs1)c1ccc([N+](=O)[O-])o1 | 17.2% | – |
| Cc1cccc(C(=O)OC(C)C(=O)NC2CCCc3ccccc32)c1O (stereo not given) | 92.5% | – |
| N#CC(C#N)=CN=c1ccn(Cc2ccc(Cl)cc2Cl)cc1 | – | 1.17 µM (active) |
| COc1ccc(-c2csc(Nc3ccccn3)n2)cc1 | 9.84% | – |
| CN(C(=O)COC(=O)CCCc1c[nH]c2ccccc12)c1c(N)n(Cc2ccccc2)c(=O)[nH]c1=O | 2.5% | – |
| O=C1NNC(c2ccccc2)=N/C1=C\c1ccc(Cl)cc1 | – | 8.28 µM (active) |
| O=C(Nc1cccc(Cl)c1)OCc1ccccn1 | 154% | – |
| Cc1cccc(Cn2cnc3c(N)c(C)c(C)cc32)c1 | – | 10.4 µM (active) |
| Cn1c(=O)c2c(nc(NCc3ccccc3)n2CC(N)=O)n(C)c1=O | 23.9% | – |
| Cc1ccc(NC(=O)Cn2c(C)csc2=O)cc1 | 57.6% | – |

| SMILES | activity change, negative = inhibition | Potency |
| --- | --- | --- |
| Cc1noc(C)c1CSCC(=O)Nc1ccc(Br)cc1Cl | 0.407% | – |
| c1ccc(-c2cc3c(NCC4COc5ccccc5O4)ncnc3s2)cc1 (stereo not given) | – | 10.4 µM (active) |
| O=C1CCCCN1CCCC(=O)N1CCCC(Nc2ccc(F)cc2)C1 (stereo not given) | 1.89% | – |
| CCCc1cc(C(=O)N2CCCC(CO)(CCCc3ccccc3)C2)n(C)n1 (stereo not given) | -2.8% | – |
| Cc1cc(C)c(CN2CCN(C(=O)Cn3ccc(NC(=O)OCc4ccccc4)nc3=O)CC2)c(C)c1 | -25.9% | – |
| CCC(C(=O)NC1CCCC1)N(C(=O)Cn1nnc(-c2ccc(C)o2)n1)c1ccc(OC)c(OC)c1 (stereo not given) | -18.7% | – |
| CC(C)c1ccc(C(=O)OC2CCOC2=O)cc1 (stereo not given) | 0% | – |
| Cc1ccc(NC(=O)[C@H](Cc2ccccc2)NC(=O)C2CCNCC2)cc1 | -1.68% | – |
| COc1ccc(Cn2nnc3c(=O)[nH]c(C4CCN(C(=O)c5ccccc5Cl)CC4)nc32)cc1 | 9.4% | – |
| CCC(C)N1CC(=O)N2Cc3[nH]c4ccccc4c3C[C@H]2C1=O (stereo not given in full) | 3.67% | – |
| Cc1cc(OCCN2CCCC2)cc(C(C)C)c1 | – | 10.4 µM (active) |
| COc1cccc(C2CC(c3ccccc3)=NN2S(=O)(=O)c2ccccc2)c1OC (stereo not given) | -2.15% | – |
| O=C(NCCCNC(=O)c1ccccc1Cl)c1cnccn1 | 22.9% | – |
| C[N+](C)(C)CCNC(=O)c1c(O)c2c([nH]c1=O)CCCC2 | 0% | – |
| Cc1ccccc1NC(=O)C1CCN(C(=O)NC2CCCCC2)CC1 | 14.1% | – |
| CCOc1c(OC)cc(C2C(C#N)=C(N)Oc3n[nH]c(-c4ccncc4)c32)cc1OC (stereo not given) | 16.2% | – |
| Cn1c(CCc2ccccc2)nnc1SCC(N)=O | 0.25% | – |
| Cc1ccccc1-n1nc(C)c2cc(C(=O)NC3CC3)sc21 | – | 5.22 µM (active) |
| COCCNC(=O)CCCn1c(=O)c2ccccc2n(Cc2cccc([N+](=O)[O-])c2)c1=O | -27.3% | – |
| Cn1c(=O)[nH]c(=O)c2c1nc(N(CCO)Cc1ccccc1)n2Cc1ccccc1Cl | 14.3% | – |
| O=C(NCc1ccco1)C1CCCN1S(=O)(=O)c1ccccc1C(F)(F)F (stereo not given) | -14% | – |
